Compound activity from PubChem BioAssay.
An excerpt weighted towards active compounds, which were near 3.7% of everything screened.
BRCA1 expr up – increases BRCA1 expression; 380,000 compounds, 1.1% hits; AID 624202; MCF7-BRCA1-FFLuc reporter, luminescence, 48 h; response scale: scaled: vehicle 0%, 10 µM genistein 100%; Potency, µM (titrated, usually from 46.1 µM), without a hit: at the top dose activation, usual class: activators; further: potency means the concentration at half of the fitted maximal effect; nearly all actives have a fitted effect of over 80% in size
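Luminescence from a BRCA1-driven firefly luciferase in MCF7 cells was the read-out, taken 15 min after substrate addition following 48 h compound exposure at 37 °C. Data were normalized to a 10 microM genistein control and DMSO vehicle.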
PTHR1 agonist – PTHR1 (human) receptor agonism; HEK293 GP2 PTHR1 cells, GloSensor cAMP luminescence, 1 h; 410,000 compounds, 0.075% hits; AID 743266; Potency, µM (top dose mostly 115 µM), inactives show top-dose activation, usual class: activators; Q03431; further: potency means the concentration at half of the fitted maximal effect; nearly all actives have a fitted effect of over 55% in size
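HEK-293-derived GP2 cells expressing PTHR1 and a GloSensor cAMP reporter, 3,000/well, plated overnight, given luciferin plus IBMX (each 0.5 mM as added) for 1 h at 37 °C, then compound for 1 h at 37 °C. Luminescence was read after 15 min at room temperature.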
RGS4 inh – blocks human RGS4-accelerated GTP hydrolysis; AID 504845; Transcreener GDP fluorescence polarization, RGS4-accelerated GTP hydrolysis; 390,000 compounds, 0.039% hits; Potency, µM (doses to about 114 µM), without a hit: at the top dose activity change, negative = inhibition, usual class: inhibitors; P49798; further: potency means the concentration at half of the fitted maximal effect; on the % scale 0 is the no-effect control and ±100 the full control effect; nearly all actives have a fitted effect of over 75% in size
Target sequence (P49798 whole entry, looked up): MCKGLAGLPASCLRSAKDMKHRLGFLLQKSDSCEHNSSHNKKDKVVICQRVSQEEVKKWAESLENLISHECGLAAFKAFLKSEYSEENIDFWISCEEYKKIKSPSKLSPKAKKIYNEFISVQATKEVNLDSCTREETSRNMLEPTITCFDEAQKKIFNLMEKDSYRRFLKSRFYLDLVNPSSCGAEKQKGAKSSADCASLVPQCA
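MLSMR compounds (23 nl, pin-transferred) preincubated 10 min at room temperature with a 500nM (2x) first reagent, then RGS4 at 900nM (2x) plus Transcreener GDP mix added; fluorescence polarization (620/688 nm) read before and after 90 min at 30 °C.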
D3 antag – blocks the human D3 dopamine receptor; D3R cells, DiscoveRx beta-arrestin luminescence, antagonist mode; stronger effect = lower value; P35462; max response, negative = inhibition, %; 360,000 compounds, 2.5% hits; in the data active means max response below about -50%; inconclusive means no clear call, values can overlap the other calls; further: on the % scale 0 is the no-effect control and ±100 the full control effect
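Cells plated overnight at 1500 cells/well, then exposed to library compounds with dopamine controls for 90 minutes at 37 degrees C. DiscoveRx reagent added for 30–60 minutes at room temperature; luminescence read, quantitative HTS format.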
D3 ag – D3 dopamine receptor (human) agonism. D3R DiscoveRx beta-arrestin cells, luminescence, 90 min. max activation, %. 410,000 compounds, 0.58% hits. AID 652048; in the data active means max activation above about 30%; further: 0% is about no effect
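Agonist mode: compounds and dopamine controls were applied to plated cells for 90 min at 37 degrees C after an overnight attachment at 1500 cells/well. Luminescent read-out followed 30 - 60 minutes at room temperature with DiscoveRx detection reagent.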
B2AR arrestin – agonists driving beta-arrestin recruitment to human beta2-adrenergic receptor | P07550 | 330,000 compounds, 0.02% hits | AID 492947 | beta-arrestin recruitment to beta2AR, cell-based reporter | Potency, µM (titrated, usually from 46.1 µM), for inactives: top-dose activation, most hits filed as activators;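 further: potency means the concentration at half of the fitted maximal effect; 0% = DMSO controls and full agonism = EC100 isoproterenol or metaproterenol; nearly all actives have a fitted effect of over 65% in size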
Numbers without * were called inactive; i = inactive; ? = inconclusive; · = not tested or not shown; ! = not confirmed by another sample; [ ] = another dose, or the depositor's remark. Unless noted, the call rests on the fitted dose curve; in most records, active means well fitted curve in the direction sought with a large enough effect; inconclusive means small, poorly fitted or top-dose-only effect, or another doubt; inactive means no such curve, though single readings can be large; an effect the other way counts as inactive or inconclusive.

SMILES	BRCA1 expr up	PTHR1 agonist	RGS4 inh	D3 antag	D3 ag	B2AR arrestin
CN(C)S(=O)(=O)c1cccc(NC(=O)COC(=O)c2cc3ccccc3oc2=O)c1	10µM*	i	17%	0	-7	-1%
CCS(=O)(=O)c1ncc(Cl)c(C(=O)Nc2ccc(C)cc2)n1	-101%	-27%	?	-130*	-20	0%
CCN(CC)C(=O)CSC(=Nc1ccccc1F)NC#N	11µM*	i	-31%	18	3	0%
CC(=O)c1cccc(NC(=O)CN2C(=O)COc3ccc(Cl)cc32)c1	-11%	5%[57.5 µM]	10%	-94*	-11	0%
CN(C)c1ccc(N=Nc2ccccc2C(=O)O)cc1	-57%	·	·	·	·	·
CCSc1nc(=O)n(-c2ccccc2)c(C)c1C(C)=O	19%	-13%	5%	?	-9	0%
COc1cccc(CNC(=O)c2ccc(NC(=O)CC3SC(N4CCCC4)=NC3=O)cc2)c1 (stereo unspecified)	-2%	-27%	-25%	-18	-14	0%
C=CC(=O)N1C/C(=C/c2ccc(Cl)cc2)C(=O)/C(=C\c2ccc(Cl)cc2)C1	-84%	-37%	?	?	-14	·
COc1ccc(-n2nc(C(=O)NCC(=O)N3CCOCC3)c3ccccc3c2=O)c(OC)c1	19%	i	-10%	0	-1	0%
O=S(=O)(Nc1cccc(S(=O)(=O)N2CCCCCC2)c1)c1ccccc1	-43%	-11%	-4%	3	33*	-1%
Cc1ccccc1CNC(=O)c1ccccc1C	0%	-8%	-14%	-17	-8	-1%
O=c1[nH][nH]c(C(F)(F)F)c1C=Nc1ccccc1Cl	6%	-6%	18%	?	5	0%
CC(C)Cc1nc2oc3c(NCC4CCCO4)ncnc3c2c2c1CCC2 (stereo unspecified)	-39%	i	-17%	1	58*	0%
CCOC(=O)c1c(C)[nH]c(CCC(=O)Nc2ccc(C)c(F)c2)c1C	·	-24%	-16%	·	3	·
COc1cccc(C(=O)OCC(=O)Nc2sc3c(c2C(N)=O)CCC3)c1O	-30%	-13%	-37%	4	12	0%
CCN1CCN(C(=S)Nc2cccc(Cl)c2)CC1	3%	-21%	32%	-6	-2	0%
N/C(=N\OC(=O)Cc1ccccc1)c1ccccc1Cl	14µM*	i	14%	-4	-4	0%
Cc1cccc(CS(=O)(=O)Cc2ccc(C(=O)NCc3cccs3)o2)c1	-5%	-13%	-47%	6	32*	0%
COc1ccc(NC(=O)C2Cc3c(-c4ccc(NC(C)=O)cc4)ccnc3O2)cn1 (stereo unspecified)	4%	?	·	0	2	·
O=C(N/N=C/C=C/c1ccc2c(c1)OCO2)c1ccc([N+](=O)[O-])cc1	-2%	-27%[57.5 µM]	10%	10	-1	0%
O=C1N[C@@H](Cc2cn(S(=O)(=O)c3ccccc3)c3ccccc23)C(=O)N[C@H]1Cc1ccccc1	-8%	-15%	20%	6	-2	·
CC(C(O)c1ccc(O)cc1)N1CCC(Cc2ccccc2)CC1 (stereo unspecified)	-9%	-17%	-2%[56.9 µM]	-88*!	-91	-1%
CNC(=O)c1[nH]cnc1C(=O)N[C@@H](C)C(=O)OCc1ccccc1	-52%	-16%	-3%	35	35*	0%
COc1ccccc1N1CCN(CCCCCCOc2ccc(F)cc2)CC1	-26%	-38%	10%	-52*	-5	-1%
NC(=O)c1ncn([C@@H]2O[C@H](CNCc3cc(Cl)ccc3OCc3ccc(Cl)cc3)[C@@H](O)[C@H]2O)n1	16%	i	22%	-1	-14	·
